Laboratory results reported in PubChem BioAssay AID1645857 (Buhrlage Lab, Dana-Farber Cancer Institute and Novartis …, 2021).
Screen size: about 47,000 compounds; about 1,400 (3%) were called active. Cut-off read from the data, not from the text of the source: active = inhibition above about 30%; inactive = the rest. Only a selection was taken, and actives are over-represented in it overall.

Molecular target: Ubiquitin carboxyl-terminal hydrolase 28 (Homo sapiens) (UniProt Q96RU2)
Assay: inhibitors of human USP28 deubiquitinase (AID 1645857)
Settings: purified USP28, Ub-rhodamine cleavage fluorescence, 30 min; at 25 µM; active compounds read high

Chain of Ubiquitin carboxyl-terminal hydrolase 28 (Homo sapiens) (Q96RU2 whole entry, looked up): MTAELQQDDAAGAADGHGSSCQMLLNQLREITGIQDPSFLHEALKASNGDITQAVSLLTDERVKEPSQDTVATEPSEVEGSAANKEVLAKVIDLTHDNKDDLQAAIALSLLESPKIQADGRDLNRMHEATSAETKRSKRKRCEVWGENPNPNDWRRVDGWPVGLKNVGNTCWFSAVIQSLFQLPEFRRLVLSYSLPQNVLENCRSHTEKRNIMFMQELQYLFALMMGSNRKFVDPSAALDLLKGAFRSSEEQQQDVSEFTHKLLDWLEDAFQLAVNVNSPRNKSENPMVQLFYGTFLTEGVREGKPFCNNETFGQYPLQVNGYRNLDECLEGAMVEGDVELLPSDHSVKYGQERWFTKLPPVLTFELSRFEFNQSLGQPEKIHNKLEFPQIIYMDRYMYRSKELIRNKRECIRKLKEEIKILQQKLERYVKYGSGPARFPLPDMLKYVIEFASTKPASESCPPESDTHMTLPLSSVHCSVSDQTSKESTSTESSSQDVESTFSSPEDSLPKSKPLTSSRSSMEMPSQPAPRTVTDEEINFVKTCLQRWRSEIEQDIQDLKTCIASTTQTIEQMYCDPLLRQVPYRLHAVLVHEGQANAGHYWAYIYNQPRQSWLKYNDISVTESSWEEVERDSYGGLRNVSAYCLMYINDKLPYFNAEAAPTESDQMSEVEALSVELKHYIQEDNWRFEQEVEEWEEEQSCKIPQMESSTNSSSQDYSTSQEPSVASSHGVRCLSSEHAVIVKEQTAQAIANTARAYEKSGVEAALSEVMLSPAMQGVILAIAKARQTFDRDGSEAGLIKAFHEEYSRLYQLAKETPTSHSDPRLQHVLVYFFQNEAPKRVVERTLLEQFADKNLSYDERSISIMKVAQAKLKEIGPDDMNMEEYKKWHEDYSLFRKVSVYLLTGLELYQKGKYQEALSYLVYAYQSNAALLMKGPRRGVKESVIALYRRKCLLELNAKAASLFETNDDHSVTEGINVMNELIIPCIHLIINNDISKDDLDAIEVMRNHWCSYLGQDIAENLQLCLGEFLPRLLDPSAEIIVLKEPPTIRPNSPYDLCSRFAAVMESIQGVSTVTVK

inhibition, active:
CCCCc1nc2sc3c(SCC(=O)NCc4ccccc4)ncnc3c2c2c1CCC2 54.5%
N#Cc1cccc(CSc2ncnc(N)n2)c1 39.9%
COc1ccc(NC(=O)C2=C(C)Nc3ncnn3C2c2cccc(OCc3ccc(F)cc3)c2)c(OC)c1 (stereo unspecified) 46.2%
Cn1cc(CCNC(=O)Nc2cc(F)ccc2F)c2cccnc21 44.1%
Cc1ccc(CNC(=O)CCCn2c(=O)c3sccc3n(CC(=O)OCc3ccccc3)c2=O)cc1 45.6%
CC(C)(C)C(=O)Nc1ccc(SCc2nnc(-c3ccccc3)o2)cc1 64%
O=C(NCc1cccnc1)C1CCN(c2cnc(N3CCCCCC3)nc2)CC1 60.9%
Cn1cc(CCNC(=O)c2cc3ccccc3[nH]2)c2cccnc21 63.9%
CCn1c(SCc2cccc(C)c2)nnc1-c1cnccn1 58.5%
Cc1ccc(Cn2c(C(=O)O)c(CNC(C)CCc3ccccc3)c3ccccc32)cc1 (stereo unspecified) 32.3%
O=C1COc2ccccc2N1Cc1noc(-c2ccccc2)n1 72.3%
COc1ccc(CNC(=O)c2[nH]nc3c2CCc2ccccc2-3)cc1 30.6%
Cc1ccc(C(=O)Nc2nc3c(s2)CCC3C(=O)NCc2ccncc2)cc1 (stereo unspecified) 37.1%
O=C(Nc1nnc(-c2cccc([N+](=O)[O-])c2)o1)C1CCN(S(=O)(=O)c2ccc3c(c2)CCC3)CC1 46.2%
CN1CC(=O)N(C2CCCNC2)Cc2c(NC3CCc4ccccc43)ncnc21 (stereo unspecified) 90.6%
CCC(Cc1ccccc1)NS(=O)(=O)c1ccc2c(c1)NC(=O)CS2 (stereo unspecified) 37.3%
COc1cc(Cn2cnc3c([nH]c4ccc(Br)cc43)c2=O)cc(OC)c1 43.8%
c1coc(CNc2nc(Nc3cccc4ccccc34)nc3ccccc23)c1 43.7%

inhibition, inactive:
O=C(CCc1nnc2ccc(N3CCOCC3)nn12)N1CCC(Cc2ccccc2)CC1 3.03%
O=C(Nc1ccc2c(c1)OCO2)N1CCCCCC1 -1.57%
O=c1[nH]oc(O)c1-c1ncc(C(F)(F)F)cc1Cl 8.59%
O=C(c1ccccn1)N1CCn2nc(-c3ccc4ccccc4c3)cc2C1 1.7%
CN1CCc2onc(-c3cccc(CN)c3)c2C1=O 11.5%
CC(=O)C(CC(=O)N1CCCC1)C(=O)Nc1ccc(Cl)cc1 (stereo unspecified) 8.14%
Cc1nc2ccccc2n1CCNC(=O)c1ccccc1Cl -3.71%
CC(NS(=O)(=O)c1ccc2c(c1)SCC(=O)N2)c1ccccc1 (stereo unspecified) 13%
O=C(c1ccc2cc[nH]c2c1)N1CCCC2(COCCN(CC3CC3)C2)C1 (stereo unspecified) -13.8%
Brc1ccc2[nH]c3c(NCCCN4CCOCC4)ncnc3c2c1 -18.8%
CN(C)c1cccc(NC(=O)N2CC[C@@H]3[C@H]2C(=O)N(C)[C@@H](Cc2ccccc2)C(=O)N3C)c1 -0.0135%
COC(=O)c1cc2c(ccn2C)n1CC(=O)NC1CCCC1 -250%
CCOC(=O)c1cc2c(ccn2C)n1CC(=O)Nc1ccc2c(c1)OCCO2 -34.6%
CC1CCN(S(=O)(=O)N2CCCC(C(=O)NC3CCN(Cc4ccccc4)CC3)C2)CC1 (stereo unspecified) -8.49%
COc1ccccc1CC(NC(C)=O)C(=O)NC1CCN(C(=O)c2cccc(C)c2)CC1 (stereo unspecified) -1.93%
Cc1nc(C2CCCN(C(=O)c3cccnc3N)C2)nc2c1CC(=O)N2Cc1ccccc1 (stereo unspecified) -6.04%
CN1CCN(S(=O)(=O)c2cccc(C(=O)Nc3cccc(S(N)(=O)=O)c3)c2)CC1 0.55%
NC(=O)c1c(NC(=O)/C=C/C(=O)O)sc2c1CCCCCC2 -7.88%
Cc1ccc(C(=O)Nc2nccnc2C(=O)NCc2ccc3c(c2)OCO3)cc1 -7.28%
CC(C)=CCc1cc(O)ccc1O -0.0939%
Cc1ccc(CC(=O)Nc2nnc(C3CC(=O)N(c4ccc(C)c(C)c4)C3)s2)cc1 (stereo unspecified) 13.1%
COc1ccc(Oc2nc(C)c(-c3ccccc3)cc2C#N)cc1 13.9%
CCC(Oc1ccccc1)C(=O)NCc1ccc2c(c1)OCO2 (stereo unspecified) 6.67%
COc1ccc(-c2nc(-c3nnn(Cc4cccc(F)c4)c3C)no2)cc1 19.7%
CN1CCCN(C(=O)C2CCCCC2)CC1 -7.1%
Cc1cc(-c2ncc(C)[nH]2)nc(C2CCCCN2C(=O)c2ccccc2)n1 (stereo unspecified) 5.54%
O=C(CC1CCCC1)N1CCCC(n2c(=O)[nH]c3cncnc32)C1 (stereo unspecified) -14.3%
COc1ccc2c(c1)OC[C@@H](Cc1ccccc1)N(Cc1ccncc1)[C@H]2C 8.99%
CN1C(=O)[C@H](Cc2ccccc2)N(C)C(=O)[C@@H]2[C@H]1CCN2C(=O)Nc1cccc(C#N)c1 -9.42%
COc1ccccc1NC(=O)Nc1ccc(CCc2nc3ccccc3[nH]2)cc1 -8.19%
COc1cccc(NC(=O)C(C#N)C(=O)C2CC2c2cccc(C)c2)c1 (stereo unspecified) 26.5%
Cc1ccccc1NC(=O)c1ccc(-c2nc3cccnc3n(C3CCCC3)c2=O)cc1 -11.7%
Cc1c(C(=O)NC2CCCCC2)oc2ccccc12 3.81%
O=C(NCCc1ccccc1)c1ccc2c(=O)nc3c(-c4ccccc4F)n[nH]n3c2c1 -8.97%
CCN1C[C@H]2C3(CCN(S(=O)(=O)c4ccccc4)CC3)CC[C@@]2(C(=O)NC)C1 0.022%
O=C(CCN1C(=O)c2cccnc2Sc2ccccc21)Nc1cc(F)ccc1F 11%
CC1CCC/C=C/C=C/C(=O)CC(O)C/C=C\C=C\C(O)C/C=C/C=C\C(=O)O1 (stereo unspecified) 2.22%
COc1ccc(CNC(=O)[C@H](CCSC)NC(=O)[C@@H]2Cc3c([nH]c4ccccc34)C3c4ccccc4C(=O)N32)cc1 (stereo partly specified) -15%
O=C(N[C@@H](Cc1ccccc1)C(=O)N1CCc2ccccc2C1)c1cccnc1 5.48%
CCc1nc(SCC(=O)Nc2cccc3ccccc23)c2oc3ccccc3c2n1 2.85%
CC(C)(C)C(=O)OCc1noc(-c2ccccc2)n1 7.9%
CC(CCc1ccccc1)NCc1c(C(=O)O)n(Cc2ccccc2F)c2ccccc12 (stereo unspecified) 23%
CCC(C)[C@H](NS(=O)(=O)c1ccc(C)cc1)C(=O)N1CCC(C(=O)N[C@H](Cc2c[nH]c3ccccc23)C(=O)O)CC1 (stereo partly specified) -2.54%
CN(C)c1cccc(C2CN(C(=O)c3ccc4n[nH]nc4c3)CCO2)n1 (stereo unspecified) 8.99%
Cn1nc(C2CCCN(Cc3cc(F)cc(F)c3)C2)c2nccnc21 (stereo unspecified) -9.38%
COc1ccc(NS(=O)(=O)c2cc(NC(=O)/C=C/c3cccc(OC)c3)ccc2OC)cc1 19.1%
Cc1cc(C(=O)CSc2nnc(-c3ccc(F)cc3)n2C)c(C)n1C -21.9%
CCCCCCCCCCC(C)C1CC(=O)NC(C(C)O)C(=O)NC(C)C(=O)NC(C)C(=O)NC(CCC(N)=O)C(=O)NC(Cc2ccc(O)cc2)C(=O)NC(C(C)CC)C(=O)O1 (stereo unspecified) -4.03%
CCC(=O)Nc1ccccc1SCC(=O)N1c2ccccc2CC1C (stereo unspecified) 10.9%
Fc1ccc(-n2cc(-c3ccccc3)c3c(NCc4ccco4)ncnc32)cc1 -4.6%
CCOc1cccc(C(=O)N2CCC(c3nc4ccccc4o3)CC2)c1 -7.65%
CC(C)CN1[C@H]2CCN(C(=O)c3cnccn3)CC[C@@H]2Oc2ccccc2S1(=O)=O -3.97%
Cc1cccc(CNC(=O)C2CCN(c3cnc4nccnc4c3)CC2)c1 -81.1%
COc1ccc(NC(=O)CCN2C(=O)c3cccnc3Sc3ccccc32)cc1 9.9%
CC1(C)CC(=O)C2=C(C1)Nc1ccccc1NC2c1ccccc1O (stereo unspecified) 4.62%
CC1CCN(c2ccc(C(=O)NCc3ccc(F)cc3)cc2[N+](=O)[O-])CC1 0.654%
Fc1ccc(CN=C2C(c3ccc4c(c3)OCCO4)=Nc3ncnn32)cc1 9.04%
O=CNC1CC2(CCCCC2)Oc2ccccc21 (stereo unspecified) -1.81%
CC(C)(C)c1ccc(/C=C/C(=O)NCCCn2ccnc2)cc1 -4.88%
Cc1ccnc(Nc2nc(-c3ccccc3)c3cc(Cl)ccc3n2)n1 12.6%
Cc1ccc(Nc2nc(O)c(CC(=O)Nc3ccc(C(C)C)cc3)s2)cc1C -1.13%
CC(C)NC(=O)c1nc(Cn2c(C(F)F)nc3ccccc32)no1 5.94%
O=C(Cc1ccccc1F)N1CCCC(c2[nH]nc3nccnc23)C1 (stereo unspecified) 1.05%
CC(C)NC(=O)CN1C(=O)CC(C)Sc2ccc(S(=O)(=O)N3CCCCC3)cc21 (stereo unspecified) 13.7%
COC(=O)c1ccc(C2c3[nH]c4ccccc4c3C[C@H]3C(=O)N(CC4CCCO4)CC(=O)N23)cc1 (stereo partly specified) -2.7%
O=C(NCCc1ccc(O)cc1)c1cc(Br)ccc1-n1cnnn1 8.86%
Cc1cc(C)n2nc(C(=O)N(C)C(c3ccccc3)c3ccccc3)nc2n1 5.86%
COc1ccccc1Nc1ncnc2oc(C)c(C)c12 -18.5%
CSc1ccccc1NC(=O)c1ccc(N2CCCC2)nn1 3.05%
CC(=O)c1ccc(N2CCN(CC(=O)c3c(N)n(Cc4ccccc4)c(=O)n(C)c3=O)CC2)cc1 -11.8%
Cc1ccc(Cl)cc1NC(=O)N1CCc2nc(N3CCCCC3)ncc2C1 -54.3%
Cc1ccc(C)c(CSc2nc(-c3ccco3)nc3c2c(=O)n(C)c(=O)n3C)c1 -10.3%
O=C(c1ccc[nH]1)N1CCCn2c(nc(Cn3ccnc3)cc2=O)C1 12.3%
